Test results reported in PubChem BioAssay (NCATS).
Records with an inconclusive call do not appear. A call without a number means that no potency is given here. Active and inactive are the calls of the source. Unless noted, calls follow the shape of the dose curve; as a rule, active = well fitted curve in the direction sought with a large enough effect in the repeat runs; inconclusive = weak or mixed curves; inactive = no such curve, though single readings can be large; an effect the other way counts as inactive or inconclusive.

Legend:
[1] = target: Papain (Carica papaya) (UniProt P00784); experiment: Primary qHTS assay for inhibitors of the protease papain (AID 1645873; active = well fitted curve in the direction sought with a large enough effect; an effect the other way counts as inactive or inconclusive;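 also: papain turnover of Z-FR-AMC read as the AMC fluorescence gain over 10 min; series mostly up to about 50 µM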)
Papain (Carica papaya), sequence (P00784 whole entry, looked up): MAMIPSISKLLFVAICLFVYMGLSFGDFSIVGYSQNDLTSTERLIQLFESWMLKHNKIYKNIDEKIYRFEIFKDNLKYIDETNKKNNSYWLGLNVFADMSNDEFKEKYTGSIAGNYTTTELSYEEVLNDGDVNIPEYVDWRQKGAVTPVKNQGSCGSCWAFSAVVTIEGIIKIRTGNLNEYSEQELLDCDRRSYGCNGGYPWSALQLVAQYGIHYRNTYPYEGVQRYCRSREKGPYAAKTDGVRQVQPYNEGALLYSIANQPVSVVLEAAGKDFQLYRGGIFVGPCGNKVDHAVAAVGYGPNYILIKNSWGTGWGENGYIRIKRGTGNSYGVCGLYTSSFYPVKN

[2] = target: Cytochrome P450 2C9 (Homo sapiens) (UniProt P11712); experiment: Cytochrome P450 family 2 subfamily C member 9 (CYP2C9) small molecule antagonists: luciferase biochemical (cell-free) qHTS assay (AID 1645842); also: nearly all actives have a fitted effect of over 55% in size; also: potency is read from the fitted curve at half-maximal effect
Cytochrome P450 2C9 (Homo sapiens), sequence (P11712 whole entry, looked up): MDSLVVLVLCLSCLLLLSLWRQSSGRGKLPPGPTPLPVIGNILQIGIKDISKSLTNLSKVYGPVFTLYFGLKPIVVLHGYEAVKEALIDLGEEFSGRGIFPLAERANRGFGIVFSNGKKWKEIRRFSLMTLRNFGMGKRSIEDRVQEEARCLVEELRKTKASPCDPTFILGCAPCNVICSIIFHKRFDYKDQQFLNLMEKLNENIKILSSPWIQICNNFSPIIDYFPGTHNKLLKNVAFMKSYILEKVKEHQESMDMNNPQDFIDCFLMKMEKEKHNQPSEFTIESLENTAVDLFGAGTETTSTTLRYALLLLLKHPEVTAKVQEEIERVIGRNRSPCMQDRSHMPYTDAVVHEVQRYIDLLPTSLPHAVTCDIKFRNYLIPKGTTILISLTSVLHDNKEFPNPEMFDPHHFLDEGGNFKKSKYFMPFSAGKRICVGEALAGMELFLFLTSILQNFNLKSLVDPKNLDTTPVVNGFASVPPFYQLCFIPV
Procedure, shortened: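 P450-Glo CYP2C9 system: proluciferin substrate with enzyme in mix containing 0.4% BSA, 10 min at room temperature, then NADPH regeneration solution added and incubated 1 h at 37C. Detection reagent stopped reaction; luminescence read after 20 min as RLU.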

[3] = target: Cytochrome P450 2D6 (Homo sapiens) (UniProt P10635); experiment: Cytochrome P450 family 2 subfamily D member 6 (CYP2D6) small molecule antagonists: luciferase biochemical (cell-free) qHTS assay (AID 1645840); also: nearly all actives have a fitted effect of over 55% in size; also: potency is read from the fitted curve at half-maximal effect
Cytochrome P450 2D6 (Homo sapiens), sequence (P10635 whole entry, looked up): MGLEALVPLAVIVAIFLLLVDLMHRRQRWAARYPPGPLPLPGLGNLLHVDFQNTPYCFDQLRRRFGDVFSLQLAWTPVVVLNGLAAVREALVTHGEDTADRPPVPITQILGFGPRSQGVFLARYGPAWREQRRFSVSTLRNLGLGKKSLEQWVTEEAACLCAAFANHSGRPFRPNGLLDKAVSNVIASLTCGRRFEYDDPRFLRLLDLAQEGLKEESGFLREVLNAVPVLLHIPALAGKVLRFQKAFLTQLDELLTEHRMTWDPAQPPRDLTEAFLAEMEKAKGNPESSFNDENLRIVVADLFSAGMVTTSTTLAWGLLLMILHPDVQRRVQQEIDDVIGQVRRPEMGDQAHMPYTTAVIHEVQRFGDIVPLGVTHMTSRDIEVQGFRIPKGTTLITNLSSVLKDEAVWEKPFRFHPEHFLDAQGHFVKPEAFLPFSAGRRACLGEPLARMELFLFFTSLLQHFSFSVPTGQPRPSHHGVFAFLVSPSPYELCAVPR
Procedure, shortened: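 P450-Glo CYP2D6 system: proluciferin substrate converted by enzyme to luciferin, read by luminescence proportional to activity. Enzyme-substrate mix with compound 10 min at room temperature, then NADPH regeneration 1 h before detection reagent.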

Row | SMILES | outcome [1] | Potency [2] | Potency [3]
1 | COC(=O)C1=CO[C@@H](O)[C@@H]2C(CO)=CC[C@H]12 | inactive | – | –
2 | CC(C)(C)C1CCC(CC2=C(O)c3ccccc3C(=O)C2=O)CC1 (stereo not drawn) | – | 3.89 µM (active) | –
3 | COC(=O)C1=C(C)NC(C)=C(C(=O)OCCc2ccc(N3CCN(C(c4ccccc4)c4ccccc4)CC3)cc2)C1c1cccc([N+](=O)[O-])c1 (stereo not drawn) | – | 0.55 µM (active) | inactive
4 | Nc1ccc(C(=O)OCC(O)CO)cc1 (stereo not drawn) | – | inactive | inactive
5 | Oc1ccc(CCNCCCCCCNCCc2ccccc2)cc1O | – | inactive | 24.5 µM (active)
